Experimental data published in PubChem BioAssay (Tox21).
Results filed as inconclusive are left out. Calls of active or inactive are those of the source. Unless noted, calls come from the whole dose curve; as a rule, active = well fitted curve in the direction sought with a large enough effect in the repeat runs; inconclusive = weak or mixed curves; inactive = no such curve, though single readings can be large; an effect the other way counts as inactive or inconclusive.

Experiments:
[1] = qHTS assay to identify small molecule agonists of the sonic hedgehog signaling (Shh) pathway - cell viability counter screen (AID 1259366); note: nearly all actives have a fitted effect of over 50% in size
In short: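 NIH/3T3-derived Gli1-Luc reporter cells, 2,000 per well, received compound after 4 h and were treated about 23 h at 37C. Viability measured in the same wells by CellTiter-Fluor fluorescence after 1 h.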

[2] = qHTS assay to identify small molecule antagonists of the sonic hedgehog signaling (Shh) pathway - cell viability counter screen (AID 1259367); note: nearly all actives have a fitted effect of over 55% in size
In short: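 Using CellTiter-Fluor, viability of Gli1-Luc reporter 3T3 cells is read by fluorescence in the wells used for the Shh luciferase assay. Treatment lasts 23 hr with conditioned medium, then reagent 1 hr at 37C.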

[3] = qHTS assay to identify small molecule agonists of the sonic hedgehog signaling (Shh) pathway (AID 1259368; calls by dose curve;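 note: NIH/3T3-derived 3T3Gli1-Luc cells carrying a stable Gli1-driven firefly luciferase reporter; series mostly up to about 92 µM; nearly all actives have a fitted effect of over 15% in size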)
In short: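 Mouse fibroblast (NIH/3T3) reporter cells with stably integrated Gli1-Luc were treated 24 hr with compound; firefly luciferase luminescence served as the read-out.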

[4] = qHTS assay to identify small molecule antagonists of the sonic hedgehog signaling (Shh) pathway (AID 1259369; calls by dose curve; note: nearly all actives have a fitted effect of over 45% in size)
In short: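 Conditioned medium drives Shh signalling in 3T3Gli1-Luc cells; compounds in DMSO co-applied, 24hr at 37 C, then luciferase luminescence.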

[5] = target: Estrogen receptor beta (Homo sapiens) (UniProt Q92731); assay: qHTS assay to identify small molecule agonists of the estrogen receptor beta (ER-beta) signaling pathway (AID 1259377; active = well fitted activation curve with a large enough effect in the signal ratio in the repeat runs, not every such curve was filed as active; the % refers to the signal ratio)
Chain of Estrogen receptor beta (Homo sapiens) (Q92731 whole entry, looked up): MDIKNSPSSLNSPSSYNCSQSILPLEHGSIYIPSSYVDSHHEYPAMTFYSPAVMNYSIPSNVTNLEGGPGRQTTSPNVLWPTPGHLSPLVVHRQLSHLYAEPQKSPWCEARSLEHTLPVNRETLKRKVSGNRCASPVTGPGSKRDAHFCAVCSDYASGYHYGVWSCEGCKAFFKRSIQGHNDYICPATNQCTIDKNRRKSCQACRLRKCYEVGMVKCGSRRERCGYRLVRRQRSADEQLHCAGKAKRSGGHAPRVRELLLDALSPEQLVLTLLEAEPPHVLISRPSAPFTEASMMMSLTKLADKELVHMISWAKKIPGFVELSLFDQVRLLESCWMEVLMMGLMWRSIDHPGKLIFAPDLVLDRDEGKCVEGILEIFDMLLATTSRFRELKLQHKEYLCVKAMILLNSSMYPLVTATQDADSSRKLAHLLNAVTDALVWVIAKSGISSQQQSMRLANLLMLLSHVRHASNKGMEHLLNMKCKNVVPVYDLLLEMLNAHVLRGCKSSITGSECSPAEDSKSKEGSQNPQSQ
In short: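 ER-beta-UAS-bla HEK293T cells in medium with 2% charcoal-stripped FBS were exposed to compounds for 16 h at 37C. Beta-lactamase reporter activity was read as fluorescence after 2 h with LiveBLAzer B/G FRET substrate at room temperature.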

[6] = target: Estrogen receptor beta (Homo sapiens) (UniProt Q92731); assay: qHTS assay to identify small molecule antagonists of the estrogen receptor beta (ER-beta) signaling pathway (AID 1259378; active = well fitted inhibition curve with a large enough effect in the signal ratio in the repeat runs, not every such curve was filed as active; the % refers to the signal ratio)
In short: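 Antagonist mode: compounds added to beta-lactamase reporter HEK293T ER-beta-UAS cells stimulated with E2 (1nM final), 16 hr at 37C. LiveBLAzer B/G FRET substrate, 2 hours room temperature, fluorescence read-out.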

[7] = qHTS assay to identify small molecule agonists of the androgen receptor (AR) signaling pathway in the presence of an antagonist - cell viability counter screen (AID 1259379);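 note: MDA-kb2 human breast cancer cells carrying an MMTV luciferase reporter; series mostly up to about 92 µM; nearly all actives have a fitted effect of over 25% in size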
In short: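 A CellTiter-Fluor read-out measured viability of MDA-kb2 reporter cells (MMTV promoter with AR and GR response elements). Treatment: nilutamide 3.0uM final with compounds at 15 concentrations, 16 hr, 37C, 0% CO2.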

[8] = qHTS assay to identify small molecule agonists of the estrogen receptor beta (ER-beta) signaling pathway - cell viability counter screen (AID 1259380); note: nearly all actives have a fitted effect of over 30% in size
In short: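 Cells used were ER-beta-UAS-bla HEK293T in medium with 2% charcoal-stripped FBS. They were treated for 16 hr at 37C. Viability came from CellTiter-Glo luminescence.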

[9] = qHTS assay to identify small molecule antagonists of the estrogen receptor beta (ER-beta) signaling pathway - cell viability counter screen (AID 1259382); note: series mostly up to about 92 µM; nearly all actives have a fitted effect of over 55% in size
In short: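 Agonist-stimulated (1nM E2) ER-beta-UAS-bla HEK293T cells are incubated with library compounds for 16 hr at 37C. Cell viability is then assessed in the reporter-assay wells by adding CellTiter-Glo and reading luminescence after 30 min.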

[10] = target: Androgen receptor (Homo sapiens) (UniProt P10275); assay: qHTS assay to identify small molecule agonists of the androgen receptor (AR) signaling pathway in the presence of an antagonist (AID 1259381; calls by dose curve; note: nearly all actives have a fitted effect of over 15% in size)
Chain of Androgen receptor (Homo sapiens) (P10275 whole entry, looked up): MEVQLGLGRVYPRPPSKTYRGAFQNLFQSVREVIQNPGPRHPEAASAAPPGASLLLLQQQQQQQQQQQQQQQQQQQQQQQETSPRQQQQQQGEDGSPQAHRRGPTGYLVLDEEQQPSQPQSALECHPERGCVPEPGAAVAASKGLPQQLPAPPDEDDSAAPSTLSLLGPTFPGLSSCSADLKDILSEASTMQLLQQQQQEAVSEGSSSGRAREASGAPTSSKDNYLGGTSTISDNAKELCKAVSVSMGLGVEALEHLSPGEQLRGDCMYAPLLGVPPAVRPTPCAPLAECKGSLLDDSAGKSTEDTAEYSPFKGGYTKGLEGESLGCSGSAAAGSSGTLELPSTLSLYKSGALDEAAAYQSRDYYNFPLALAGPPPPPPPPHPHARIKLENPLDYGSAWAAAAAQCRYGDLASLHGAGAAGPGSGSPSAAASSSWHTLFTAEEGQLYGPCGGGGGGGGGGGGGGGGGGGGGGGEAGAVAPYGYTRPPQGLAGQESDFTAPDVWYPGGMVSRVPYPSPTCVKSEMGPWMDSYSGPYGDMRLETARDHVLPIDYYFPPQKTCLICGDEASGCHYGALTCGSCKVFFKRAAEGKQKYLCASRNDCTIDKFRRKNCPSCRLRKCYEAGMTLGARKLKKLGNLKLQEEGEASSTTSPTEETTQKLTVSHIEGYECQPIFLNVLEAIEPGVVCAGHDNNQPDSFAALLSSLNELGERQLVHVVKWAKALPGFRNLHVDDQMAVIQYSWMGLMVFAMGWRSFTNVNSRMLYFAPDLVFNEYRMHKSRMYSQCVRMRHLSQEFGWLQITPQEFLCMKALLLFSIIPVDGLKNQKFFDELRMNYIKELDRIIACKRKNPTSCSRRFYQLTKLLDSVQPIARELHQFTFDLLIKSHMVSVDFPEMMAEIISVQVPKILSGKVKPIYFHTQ
In short: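 Using human MDA-kb2 cells with an MMTV promoter–luciferase construct (AR and GR response elements), agonist activity is scored under 3.0uM nilutamide (final) co-treatment; 16hr incubation, 37C, luminescence readout via ONE-Glo.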
% is set by controls: 0 for no effect and ±100 for the full control effect.

COC(=O)c1ccc(C(=O)O)cc1
inactive: outcome [1] | outcome [2] | outcome [3] | Potency [4] | Potency [5] | outcome [6] | outcome [7] | Potency [8] | outcome [9]

CC(CC(=O)Cl)CC(C)(C)C (stereo unspecified)
inactive: outcome [1] | outcome [2] | outcome [3] | Potency [4] | Potency [5] | outcome [6] | outcome [7] | Potency [8] | outcome [9]

CC(C)C(C)C
inactive: outcome [1] | outcome [2] | outcome [3] | Potency [4] | Potency [5] | outcome [6] | outcome [7] | Potency [8] | outcome [9]

CC(=O)c1ccc(O)c(C(N)=O)c1
inactive: outcome [1] | outcome [2] | outcome [3] | Potency [4] | Potency [5] | outcome [6] | outcome [7] | Potency [8] | outcome [10] | outcome [9]

CCCCCCCCCCCCCCCCN(C)C
inactive: viability change, negative = cytotoxic [1] 4.7% [at 8.39 µM] | viability change, negative = cytotoxic [2] 2.16% [at 8.39 µM] | activity change [3] -0.702% [at 8.39 µM] | activity change, negative = inhibition [4] -28.7% [at 8.39 µM] | activation [5] -2.39% [at 8.39 µM] | activity, negative = inhibition [6] 3.25% [at 8.39 µM] | activity change, negative = cytotoxicity [7] 0.395% [at 8.39 µM] | activity change, negative = cytotoxicity [8] 3.62% [at 8.39 µM] | activation [10] -0.033% [at 8.39 µM] | activity change, negative = cytotoxicity [9] 6.11% [at 8.39 µM]

O=c1[nH]c(=O)c2cn[nH]c2[nH]1
inactive: outcome [1] | outcome [2] | outcome [3] | Potency [4] | Potency [5] | outcome [6] | outcome [7] | Potency [8] | outcome [9]

O=Cc1ccccc1S(=O)(=O)O
inactive: outcome [1] | outcome [2] | outcome [3] | Potency [4] | Potency [5] | outcome [6] | outcome [7] | Potency [8] | outcome [9]

O=C1c2ccccc2C(=O)N1CO
inactive: outcome [1] | outcome [2] | outcome [3] | Potency [4] | Potency [5] | outcome [6] | outcome [7] | Potency [8] | outcome [10] | outcome [9]

CC(C)(C)NCC(O)COc1cccc2c1CCC(=O)N2 (stereo unspecified)
inactive: outcome [1] | outcome [2] | outcome [3] | Potency [4] | Potency [5] | outcome [6] | outcome [7] | Potency [8] | outcome [10] | outcome [9]

COc1ccc(Cl)cc1C
inactive: outcome [1] | outcome [2] | outcome [3] | Potency [4] | Potency [5] | outcome [6] | outcome [7] | Potency [8] | outcome [9]

CCCCC(CC)CCC(CC(C)C)OS(=O)(=O)O (stereo unspecified)
inactive: outcome [1] | outcome [2] | outcome [3] | Potency [4] | Potency [5] | outcome [6] | outcome [7] | Potency [8] | outcome [9]

CCN(CC)CC(=O)Oc1ccc(NC(C)=O)cc1
inactive: outcome [1] | outcome [2] | outcome [3] | Potency [4] | Potency [5] | outcome [6] | outcome [7] | Potency [8] | outcome [10] | outcome [9]

CCCc1ncc(C(=O)O)s1
inactive: outcome [1] | outcome [2] | outcome [3] | Potency [4] | Potency [5] | outcome [6] | outcome [7] | Potency [8] | outcome [10] | outcome [9]

CCCCCCCCCCCC(C)=O
inactive: outcome [1] | outcome [2] | outcome [3] | Potency [4] | Potency [5] | outcome [6] | outcome [7] | Potency [8] | outcome [9]

CCCCCCCCCCCCCCCC(=O)OC
inactive: viability change, negative = cytotoxic [1] 4.58% [at 19 µM] | viability change, negative = cytotoxic [2] -2.31% [at 19 µM] | activity change [3] 0.811% [at 18.9 µM] | activity change, negative = inhibition [4] 21.4% [at 19 µM] | activation [5] -1.46% [at 19 µM] | activity, negative = inhibition [6] 3.6% [at 19 µM] | activity change, negative = cytotoxicity [7] 0.0056% [at 19 µM] | activity change, negative = cytotoxicity [8] 4.05% [at 19 µM] | activity change, negative = cytotoxicity [9] 0.248% [at 19 µM]

Cc1nnc(C(=O)NC(C)(C)c2nc(C(=O)NCc3ccc(F)cc3)c(O)c(=O)n2C)o1
inactive: outcome [1] | outcome [2] | outcome [3] | Potency [4] | Potency [5] | outcome [6] | outcome [7] | Potency [8] | outcome [9]

COC(=O)c1ccccc1Cl
inactive: outcome [1] | outcome [2] | outcome [3] | Potency [4] | Potency [5] | outcome [6] | outcome [7] | Potency [8] | outcome [9]

CNC(=O)c1c(I)c(NC(C)=O)c(I)c(C(=O)O)c1I
inactive: outcome [1] | outcome [2] | outcome [3] | Potency [4] | Potency [5] | outcome [6] | outcome [7] | Potency [8] | outcome [9]

CCOC(=O)CC(C(C)=O)C(C)=O
inactive: outcome [1] | outcome [2] | outcome [3] | Potency [4] | Potency [5] | outcome [6] | outcome [7] | Potency [8] | outcome [9]

C=CC(C)(CCC=C(C)C)OC(=O)C(C)C (stereo unspecified)
inactive: outcome [1] | outcome [2] | outcome [3] | Potency [4] | Potency [5] | outcome [6] | outcome [7] | Potency [8] | outcome [9]

COc1cc2nc(N3CCN(C(=O)C4CCCO4)CC3)nc(N)c2cc1OC (stereo unspecified)
inactive: outcome [1] | outcome [2] | outcome [3] | Potency [4] | Potency [5] | outcome [6] | outcome [7] | Potency [8] | outcome [9]

COc1ccccc1N1CCN(CC(O)COc2cc(OC)c(OC)c(OC)c2)CC1 (stereo unspecified)
inactive: outcome [1] | outcome [2] | outcome [3] | Potency [4] | Potency [5] | outcome [6] | outcome [7] | Potency [8] | outcome [9]

O=C(O)COc1ccc2ccccc2c1
inactive: outcome [1] | outcome [2] | outcome [3] | Potency [4] | Potency [5] | outcome [6] | outcome [7] | Potency [8] | outcome [9]

C/C=C/C(=O)CCCC
inactive: outcome [1] | outcome [2] | outcome [3] | Potency [4] | Potency [5] | outcome [6] | outcome [7] | Potency [8] | outcome [9]

CC(C)c1cc(C(C)C)cc(C(C)C)c1
inactive: outcome [1] | outcome [2] | outcome [3] | Potency [4] | Potency [5] | outcome [6] | outcome [7] | Potency [8] | outcome [9]
